Assay results from publication PMC7819943, “Rice protein-binding microarrays: a tool to detect cis-acting elements near promoter regions in rice”.
Whole data set: some 39,000 sequences, median “fluorescence intensity (a.u.)” near 4,300, cut for the highest 2% near 39,000. This excerpt belongs to a sample that is enriched for the highest values.

The sequences below were run against T1, OsSMF1 (Oryza sativa, UniProt Q6ZLB0 1-436) (assay: protein-binding microarray (RPBM); PBS, 2% BSA, 51.3 ng/ul salmon testes DNA, 50 uM zinc acetate, 200 nM TF, 25 C, 1 h; high values mean tight binding). Conditions: protein: recombinant; tags: N-terminal polyhistidine and DsRed monomer fusion (pET32a); chain copies: 2; label: CyDye5-dUTP incorporated in the synthesized complementary strand; 3' TTTTT single-stranded linker to array surface; dsDNA, one strand shown.
T1 sequence: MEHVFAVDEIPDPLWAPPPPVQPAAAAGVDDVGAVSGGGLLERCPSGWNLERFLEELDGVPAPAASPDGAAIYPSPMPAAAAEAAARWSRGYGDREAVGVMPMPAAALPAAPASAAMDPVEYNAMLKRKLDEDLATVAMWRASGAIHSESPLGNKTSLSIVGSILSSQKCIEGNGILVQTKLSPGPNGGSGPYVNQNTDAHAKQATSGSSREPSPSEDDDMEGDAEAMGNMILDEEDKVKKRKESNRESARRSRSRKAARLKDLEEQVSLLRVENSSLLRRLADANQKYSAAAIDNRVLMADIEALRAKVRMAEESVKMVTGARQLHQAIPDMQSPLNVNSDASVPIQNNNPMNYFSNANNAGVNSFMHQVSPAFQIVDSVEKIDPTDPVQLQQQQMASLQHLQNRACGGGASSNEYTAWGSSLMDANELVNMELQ
Method in brief: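 The binding signal is fluorescence intensity per feature, in arbitrary units, read on an Axon 4000B scanner. Polyhistidine- and DsRed-tagged transcription factors (N-terminal fusions) from E. coli BL21-CodonPlus were purified on Ni–NTA and applied at 200 nM for 1 h at 25 °C to a double-stranded, BSA-blocked custom Agilent array in buffer with 50 µM zinc acetate.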

| Sequence | binding signal |
| --- | --- |
| GATGGCGGTTTTGCTGATGTGGCGTTGACGTGCCGACCCGCGGAGTCACCTAGTGCAG | 13200 fluorescence intensity (a.u.) |
| ATACAAGACAAATCGATTAACATAAGATCGATATATCGCTCGGAGTCACCTAGTGCAG | 24700 fluorescence intensity (a.u.) |
| AGCAACCAAATCTTCCCAATTCTCACTTGCTCCTAGATACCGGAGTCACCTAGTGCAG | 3840 fluorescence intensity (a.u.) |
| TGCAAATTGCGAGACGGATTTATTAAGCCTAGTTAATCCGCGGAGTCACCTAGTGCAG | 39400 fluorescence intensity (a.u.) |
| GAGAAAGGGTGTTGACGTGGCATCCTGACATGTGGGGTCCCGGAGTCACCTAGTGCAG | 15100 fluorescence intensity (a.u.) |
| CTAGACGCCGGCGACGACGAGGGTGGTTGGGTTGTGGATACGGAGTCACCTAGTGCAG | 3740 fluorescence intensity (a.u.) |
| CCACATCGGATGCCACGTCAGCCCTAGCCACATCAGCGCACGGAGTCACCTAGTGCAG | 38500 fluorescence intensity (a.u.) |
| GACAAAGTCACACTGTCACACGTATTACCGGTTACAAACTCGGAGTCACCTAGTGCAG | 3940 fluorescence intensity (a.u.) |
| AACCTCCATCTCCCGCCCAGTGCCGCCGCGCCACGTCACCCGGAGTCACCTAGTGCAG | 39100 fluorescence intensity (a.u.) |
| TAAAATCTAGATGCAATGAGTTATTTCATATGATTTGAAACGGAGTCACCTAGTGCAG | 17000 fluorescence intensity (a.u.) |
| ATATGTGGGTCTCATGCTGACTCATCCGCCACGTCAGATACGGAGTCACCTAGTGCAG | 42600 fluorescence intensity (a.u.) |
| TTGAAACGTAACACTTGATATATGTATACATTATCCAACCCGGAGTCACCTAGTGCAG | 3150 fluorescence intensity (a.u.) |
| GAAGGAGAGGAGGAGAGGAGAGGAGAGAGGGAGGCAGCAGCGGAGTCACCTAGTGCAG | 3280 fluorescence intensity (a.u.) |
| TTCGTCCGTGCGTGCGTGCGTGCGCGACTCGCTCTCACACCGGAGTCACCTAGTGCAG | 10700 fluorescence intensity (a.u.) |
| AAGCTTACAACATGTTCTATAATTTATTTAATTCTACAAACGGAGTCACCTAGTGCAG | 45700 fluorescence intensity (a.u.) |
| AATCGTGTCCATGGTCTCCACCTCACGGGAGATTCTCCGCCGGAGTCACCTAGTGCAG | 3830 fluorescence intensity (a.u.) |
| GGGCCAATCTAGTTGTCAACTTCTACTACTGCTAGGAGGACGGAGTCACCTAGTGCAG | 3410 fluorescence intensity (a.u.) |
| ACTATATATATACACTACGGTTGACAAAGACATCCCAACACGGAGTCACCTAGTGCAG | 3240 fluorescence intensity (a.u.) |
| TAGTTTCACTTATTATTTATTTCAGTAAAAGAAAGTTTCCCGGAGTCACCTAGTGCAG | 3690 fluorescence intensity (a.u.) |
| TATGTGGACCATAGTGGCCTTCGGCAATATGGATTAGTAGCGGAGTCACCTAGTGCAG | 47700 fluorescence intensity (a.u.) |
| TGCCGCCGCCGTCGTCACCGTCGCCGCCTCCGTGCTCATGCGGAGTCACCTAGTGCAG | 6030 fluorescence intensity (a.u.) |

| Sequence | binding signal |
| --- | --- |
| TCCAGATCAAATCCGACGGCCCAGGATACGCCACGTCACCCGGAGTCACCTAGTGCAG | 46700 fluorescence intensity (a.u.) |
| CACCAAACCCCAACCCACCTCCAGGTCATCCACCCACATCCGGAGTCACCTAGTGCAG | 3900 fluorescence intensity (a.u.) |
| CGGTCCGGGCGATTTGACCGGTCAAAAGGCGTGGCCACGACGGAGTCACCTAGTGCAG | 3850 fluorescence intensity (a.u.) |
| CCGTCGACTCTGTGCCACGTCCTGTTGCTCGTCGGATTCCCGGAGTCACCTAGTGCAG | 14000 fluorescence intensity (a.u.) |
| TAGCGCGGCTGCACAGTACAGTCCGACGTCACAGCTCACTCGGAGTCACCTAGTGCAG | 49200 fluorescence intensity (a.u.) |
| GCTTGCGCCAAAACCAAACATAGAGCAGCAATAGAGAGGACGGAGTCACCTAGTGCAG | 3610 fluorescence intensity (a.u.) |
| GTGTAGTTGGAGCGCGCGGTGGAAGATGAACAAGCTCAGCCGGAGTCACCTAGTGCAG | 41200 fluorescence intensity (a.u.) |
| TTACTAGTACATTTAATATATTTATTTAATGTATTTGTATCGGAGTCACCTAGTGCAG | 3140 fluorescence intensity (a.u.) |
| GCTATAATATATTGCAGCAGCAGCAGCAGTGGTGGTGGTGCGGAGTCACCTAGTGCAG | 3360 fluorescence intensity (a.u.) |
| GCCGTTAGTGCCACGTGGCGCCTTCCCATTCGACCGCCGCCGGAGTCACCTAGTGCAG | 37400 fluorescence intensity (a.u.) |
| GAATCTAGTAGCTTGCATCCTTTACATCTTCTCATCCTGTCGGAGTCACCTAGTGCAG | 32700 fluorescence intensity (a.u.) |
| CATAGTGCAGGGGAGAAGCCAGGGAAGAGGGAGGTGACGTCGGAGTCACCTAGTGCAG | 3290 fluorescence intensity (a.u.) |
| TCCTTCAAGAATCCTATACTTCTTAAATCAGGAACATAATCGGAGTCACCTAGTGCAG | 8910 fluorescence intensity (a.u.) |
| AAATTTGATCCTCGCACACCAGCTCAGCTACAGATGACATCGGAGTCACCTAGTGCAG | 4230 fluorescence intensity (a.u.) |
| TTCTATAGAAGCTTTCTCTCTTAAAACTCTACCAAAATTTCGGAGTCACCTAGTGCAG | 24000 fluorescence intensity (a.u.) |
| GTCAGCGCCAACTTACTTGGCGCTGAGGTTGTGCACCTCACGGAGTCACCTAGTGCAG | 3160 fluorescence intensity (a.u.) |
| TCGTGCTACAGATCTATAGCACACTACTCTTCTCTCTCTTCGGAGTCACCTAGTGCAG | 3370 fluorescence intensity (a.u.) |
| ACAAGGCAACTACTCCTAGCTAGTAAGCATCAATGCATGGCGGAGTCACCTAGTGCAG | 4520 fluorescence intensity (a.u.) |
| ACATTTATTGCATCATTACATTCTGAAGTAATTTCAACATCGGAGTCACCTAGTGCAG | 3470 fluorescence intensity (a.u.) |
| TTCGTGGCGGCTCCTCCTGTGCCATGGCCGCCGATGGTGACGGAGTCACCTAGTGCAG | 3320 fluorescence intensity (a.u.) |
| GCTTTACGTCTTGTGTGGAAGAAAGCGGAAAACTATCCAGCGGAGTCACCTAGTGCAG | 3540 fluorescence intensity (a.u.) |
